From PubChem BioAssay AID488846 (National Center for Advancing Translational Sciences (NCATS), 2010)
Activity calls are given as the source filed them. Calls come from the whole dose curve; as a rule, active = well fitted curve in the direction sought with a large enough effect; inactive = no such curve, though single readings can be large or run the other way.

target: Alpha-galactosidase A (Homo sapiens) (UniProt P06280); assay: qHTS Assay for Inhibitors and Activators of N370S glucocerebrosidase as a Potential Chaperone Treatment of Gaucher Disease: Alpha-Galactosidase Counterscreen for Probe SAR; conditions: purified human alpha-galactosidase, 4-MU-alpha-Gal fluorescence
From the text: NIH Chemical Genomics Center [NCGC] NIH Molecular Libraries Probe Production Centers Network [MLPCN] MLPCN Grant: MH086442-01 Assay Submitter (PI): Wei Zheng Glucocerebrosidase (GC) catalyzes the hydrolysis of beta-glucocerebroside to glucose and ceramide in lysosomes. Mutations in the glucocerebrosidase gene result in Gaucher disease, an autosomal recessive lysosomal storage disorder. Many of the mutations encountered in patients with Gaucher disease are missense alterations that may cause misfolding, decreased stability and/or mistrafficking of this lysosomal protein. […] These inhibitors include iminosugar analogs and three non-iminosugar inhibitors identified from a previous HTS of 62,000 compounds with the wild type recombinant enzyme. However, the enhancement of enzyme activity by the chaperone action of an enzyme inhibitor must be balanced against the direct inhibition of the enzyme. An enzyme activator could also function as a chaperone by binding to the enzyme and helping to correct its misfolding and mistrafficking. While activators for GC have not yet been identified, they may have better therapeutic potential than inhibitors. Therefore the discovery and development of chemical activators may provide a new strategy for the chaperone therapy. To characterize compound selectivity, selected hits from the primary screen were screened against purified alpha-galactosidase, a related sugar hydrolase. Alpha-galactosidase is a homodimeric glycoprotein that hydrolyzes the terminal alpha-galactosyl moieties from glycolipids and glycoproteins.
NCGC Assay Protocol Summary: This is a fluorogenic enzyme assay with 4-Methylumbelliferyl alpha-D-galactopyranoside as the substrate and human […] as the enzyme preparation. Upon the hydrolysis of this fluorogenic substrate, the resulting product, […]. 4-Methyllumbelliferone, can be excited at 365 nm and emits at 440 nm. This fluorescence which can be detected by a standard fluorescence plate reader. Data were normalized to the controls for basal activity (without enzyme) and 100% activity (with enzyme). In the AC50 values were determined from concentration-response data modeled with the standard Hill equation. Assay buffer: 50 mM citric acid (titrated with potassium phosphate to pH 4.5), 0.005% Tween-20, pH 4.5. (pH 4.5 is an optimal condition for this enzyme assay) 1536-well assay protocol for the human alpha-galactosidase: (1) Add 2 ul/well of enzyme (12 nM final) (2) Add 23 nL compounds in DMSO solution. The final titration was 0.7 nM to 77 uM. (3) Add 1 ul of substrate ([…]) (4) Incubate at room temperature for 20 min. (5) Add 2 ul stop solution (1M NaOH and 1M Glycine mixture, pH 10) (6) Detect the assay plate in a ViewLux plate reader (PerkinElmer) with Ex=365 nm and Em=440nm.

Sequence of Alpha-galactosidase A (Homo sapiens) (P06280 whole entry, looked up): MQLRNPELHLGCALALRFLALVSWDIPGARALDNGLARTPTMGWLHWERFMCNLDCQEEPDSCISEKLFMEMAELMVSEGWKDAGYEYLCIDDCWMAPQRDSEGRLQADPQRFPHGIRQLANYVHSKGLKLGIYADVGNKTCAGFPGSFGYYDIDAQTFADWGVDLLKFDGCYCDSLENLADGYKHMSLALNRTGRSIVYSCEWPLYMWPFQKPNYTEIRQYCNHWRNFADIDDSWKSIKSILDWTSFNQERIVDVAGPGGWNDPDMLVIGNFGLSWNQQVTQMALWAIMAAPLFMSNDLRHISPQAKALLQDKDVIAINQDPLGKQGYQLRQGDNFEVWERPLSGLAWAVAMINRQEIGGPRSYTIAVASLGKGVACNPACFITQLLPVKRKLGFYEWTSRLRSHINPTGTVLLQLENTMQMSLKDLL

SMILES	max response
C#Cc1ccc(NC(=O)c2cnn3c(C)cc(C)nc23)cc1	-7.39% (inactive)
O=C(Nc1ccccc1Sc1ccccc1)c1cnn2c1NC(=C1CC1)C=C2C(F)(F)F	-8.17% (inactive)
O=C(Nc1ccccc1Sc1ccccc1)c1cnn2c1NC(=C1CC1)C=C2C(F)F	-8.53% (inactive)
O=C(NC1CCCCC1)c1cnn2c1NC(=C1CC1)C=C2C(F)F	-4.62% (inactive)
C=C1C=C(C(F)F)n2ncc(C(=O)Nc3ccc(C(C)CC)cc3)c2N1 (stereo unspecified)	-7.63% (inactive)
O=C(Nc1ccc2c(c1)CCC2)c1cnn2c1NC(=C1CC1)C=C2C(F)F	-2.77% (inactive)
